Measured values from the supplement of paper PMC11732987, “Enantioselective OTUD7B fragment discovery through chemoproteomics screening and high-throughput optimisation” (Communications Chemistry, 2025).

How the values were obtained:
Experiment in all cases: log2 ratio of Biotin-Ahx-Ub-VS probe labelling (fragment/DMSO); higher = less target engagement (more negative = stronger competition), active = hit call of the paper (q ≤ 0.05, log2 ratio ≤ -1)
Settings in all cases: compound concentration: 200 uM; treatment time: 3 h
[1] = molecular target: T1, ALG13 (UniProt Q9NP73)
T1 sequence (whole entry): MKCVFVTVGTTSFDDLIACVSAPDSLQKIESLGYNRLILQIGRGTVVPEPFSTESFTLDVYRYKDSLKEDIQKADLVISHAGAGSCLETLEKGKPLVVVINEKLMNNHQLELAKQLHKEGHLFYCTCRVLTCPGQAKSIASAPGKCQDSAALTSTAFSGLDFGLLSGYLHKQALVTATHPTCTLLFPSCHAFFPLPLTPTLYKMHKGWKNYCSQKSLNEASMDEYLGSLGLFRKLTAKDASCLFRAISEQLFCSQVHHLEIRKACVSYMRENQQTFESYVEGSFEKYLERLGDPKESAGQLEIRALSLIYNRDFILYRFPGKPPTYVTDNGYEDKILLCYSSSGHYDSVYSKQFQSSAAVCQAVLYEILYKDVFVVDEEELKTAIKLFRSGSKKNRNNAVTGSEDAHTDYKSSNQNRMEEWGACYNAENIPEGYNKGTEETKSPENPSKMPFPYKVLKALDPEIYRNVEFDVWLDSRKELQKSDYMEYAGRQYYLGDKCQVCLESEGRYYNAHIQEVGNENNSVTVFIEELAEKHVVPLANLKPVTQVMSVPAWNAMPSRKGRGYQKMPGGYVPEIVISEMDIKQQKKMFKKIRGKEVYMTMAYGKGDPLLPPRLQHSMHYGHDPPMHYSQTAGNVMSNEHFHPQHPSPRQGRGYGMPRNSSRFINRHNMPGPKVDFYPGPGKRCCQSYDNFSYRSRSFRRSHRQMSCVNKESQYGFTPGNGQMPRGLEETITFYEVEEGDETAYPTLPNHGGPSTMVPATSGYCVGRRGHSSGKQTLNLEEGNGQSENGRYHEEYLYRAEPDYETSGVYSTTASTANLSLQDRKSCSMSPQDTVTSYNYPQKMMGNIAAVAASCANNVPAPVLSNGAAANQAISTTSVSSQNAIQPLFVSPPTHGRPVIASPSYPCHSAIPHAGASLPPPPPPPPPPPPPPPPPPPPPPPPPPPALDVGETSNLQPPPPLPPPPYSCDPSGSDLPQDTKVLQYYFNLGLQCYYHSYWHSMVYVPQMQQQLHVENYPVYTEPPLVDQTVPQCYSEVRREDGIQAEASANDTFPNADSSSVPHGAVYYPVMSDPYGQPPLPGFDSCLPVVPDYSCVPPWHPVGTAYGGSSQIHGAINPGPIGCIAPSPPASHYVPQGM
Outline: (§1)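 Fragment (200 µM) or vehicle was incubated for 3 h with triplicate HEK293T lysate samples of 495 µg, which were then treated with Biotin-Ahx-Ub-VS at 0.5 µM final for 1 h. Labelled DUBs were enriched on NeutrAvidin, digested with LysC and trypsin, and analysed by diaPASEF LC-MS/MS. Values are average log2 fragment/vehicle ratios from an unpaired t-test on global-median-normalised Spectronaut label-free quantities, using proteins with ≥2 unique peptides.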

[2] = molecular target: ATXN3 (UniProt P54252)
Outline: as §1

[3] = molecular target: T2, BAP1 (UniProt Q92560)
T2 sequence (whole entry): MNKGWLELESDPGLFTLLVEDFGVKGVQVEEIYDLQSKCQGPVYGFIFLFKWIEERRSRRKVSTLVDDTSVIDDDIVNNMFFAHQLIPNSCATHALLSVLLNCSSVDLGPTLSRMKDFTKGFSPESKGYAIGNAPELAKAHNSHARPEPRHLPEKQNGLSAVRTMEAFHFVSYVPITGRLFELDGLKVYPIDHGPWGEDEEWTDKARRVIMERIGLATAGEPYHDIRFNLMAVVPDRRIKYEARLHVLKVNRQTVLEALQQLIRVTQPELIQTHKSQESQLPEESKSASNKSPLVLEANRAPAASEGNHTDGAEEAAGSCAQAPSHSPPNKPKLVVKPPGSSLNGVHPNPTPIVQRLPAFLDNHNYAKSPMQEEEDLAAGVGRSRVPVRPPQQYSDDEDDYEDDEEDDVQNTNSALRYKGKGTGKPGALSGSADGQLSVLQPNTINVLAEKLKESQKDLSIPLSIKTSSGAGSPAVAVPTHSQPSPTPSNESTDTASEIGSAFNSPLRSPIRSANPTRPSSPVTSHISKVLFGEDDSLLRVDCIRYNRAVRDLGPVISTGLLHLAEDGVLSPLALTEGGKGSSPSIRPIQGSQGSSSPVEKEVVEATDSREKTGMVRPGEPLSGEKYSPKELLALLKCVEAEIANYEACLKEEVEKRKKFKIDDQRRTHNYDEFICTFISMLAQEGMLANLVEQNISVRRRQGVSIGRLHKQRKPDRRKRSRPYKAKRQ
Outline: as §1

[4] = molecular target: EIF3F (UniProt O00303)
Outline: as §1

[5] = molecular target: EIF3H (UniProt O15372)
Outline: as §1

[6] = molecular target: T3, FAM105A (UniProt Q9NUU6)
T3 sequence (whole entry): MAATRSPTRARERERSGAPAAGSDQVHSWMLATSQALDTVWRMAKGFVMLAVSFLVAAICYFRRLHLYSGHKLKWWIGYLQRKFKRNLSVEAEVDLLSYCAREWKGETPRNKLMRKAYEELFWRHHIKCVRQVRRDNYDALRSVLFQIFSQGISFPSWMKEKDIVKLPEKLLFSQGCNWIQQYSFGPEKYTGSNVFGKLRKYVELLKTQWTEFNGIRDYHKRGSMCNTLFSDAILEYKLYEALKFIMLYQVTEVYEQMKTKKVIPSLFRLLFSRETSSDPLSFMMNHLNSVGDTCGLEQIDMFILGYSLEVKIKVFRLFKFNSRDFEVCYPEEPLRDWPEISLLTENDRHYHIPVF
Outline: as §1

[7] = molecular target: OTUB1 (UniProt Q96FW1)
Outline: as §1

[8] = molecular target: T4, OTUD4 (UniProt Q01804)
T4 sequence (whole entry): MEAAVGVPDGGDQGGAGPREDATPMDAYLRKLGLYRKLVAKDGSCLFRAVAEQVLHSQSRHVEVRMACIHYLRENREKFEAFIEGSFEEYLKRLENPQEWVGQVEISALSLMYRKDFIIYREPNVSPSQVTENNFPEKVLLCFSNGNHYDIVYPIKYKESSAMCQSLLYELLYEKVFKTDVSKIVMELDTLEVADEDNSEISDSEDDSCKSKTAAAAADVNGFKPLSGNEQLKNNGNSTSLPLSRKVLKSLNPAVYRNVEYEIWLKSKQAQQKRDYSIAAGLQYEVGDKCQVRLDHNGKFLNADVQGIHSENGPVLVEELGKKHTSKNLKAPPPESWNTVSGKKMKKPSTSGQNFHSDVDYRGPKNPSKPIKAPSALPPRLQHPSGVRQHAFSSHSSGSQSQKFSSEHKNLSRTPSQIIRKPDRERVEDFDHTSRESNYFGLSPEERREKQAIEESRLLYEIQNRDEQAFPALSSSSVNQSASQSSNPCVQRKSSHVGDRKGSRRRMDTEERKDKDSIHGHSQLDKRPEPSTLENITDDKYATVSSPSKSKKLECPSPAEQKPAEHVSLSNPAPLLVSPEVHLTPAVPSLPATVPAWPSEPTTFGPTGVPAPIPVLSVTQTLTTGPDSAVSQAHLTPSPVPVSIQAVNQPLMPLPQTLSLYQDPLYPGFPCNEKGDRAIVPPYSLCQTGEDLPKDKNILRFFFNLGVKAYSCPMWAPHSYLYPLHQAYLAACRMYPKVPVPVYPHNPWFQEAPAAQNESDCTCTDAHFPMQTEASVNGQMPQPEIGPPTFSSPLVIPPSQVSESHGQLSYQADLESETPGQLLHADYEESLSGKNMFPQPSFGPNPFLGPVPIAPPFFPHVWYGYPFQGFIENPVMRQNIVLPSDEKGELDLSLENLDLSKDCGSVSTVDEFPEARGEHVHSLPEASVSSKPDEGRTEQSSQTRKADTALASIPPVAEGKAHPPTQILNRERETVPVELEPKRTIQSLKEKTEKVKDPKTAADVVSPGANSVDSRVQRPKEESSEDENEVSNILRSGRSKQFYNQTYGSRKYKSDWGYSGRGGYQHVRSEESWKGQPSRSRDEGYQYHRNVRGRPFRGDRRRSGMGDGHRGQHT
Outline: as §1

[9] = molecular target: T5, OTUD5 (UniProt Q96G74)
T5 sequence (whole entry): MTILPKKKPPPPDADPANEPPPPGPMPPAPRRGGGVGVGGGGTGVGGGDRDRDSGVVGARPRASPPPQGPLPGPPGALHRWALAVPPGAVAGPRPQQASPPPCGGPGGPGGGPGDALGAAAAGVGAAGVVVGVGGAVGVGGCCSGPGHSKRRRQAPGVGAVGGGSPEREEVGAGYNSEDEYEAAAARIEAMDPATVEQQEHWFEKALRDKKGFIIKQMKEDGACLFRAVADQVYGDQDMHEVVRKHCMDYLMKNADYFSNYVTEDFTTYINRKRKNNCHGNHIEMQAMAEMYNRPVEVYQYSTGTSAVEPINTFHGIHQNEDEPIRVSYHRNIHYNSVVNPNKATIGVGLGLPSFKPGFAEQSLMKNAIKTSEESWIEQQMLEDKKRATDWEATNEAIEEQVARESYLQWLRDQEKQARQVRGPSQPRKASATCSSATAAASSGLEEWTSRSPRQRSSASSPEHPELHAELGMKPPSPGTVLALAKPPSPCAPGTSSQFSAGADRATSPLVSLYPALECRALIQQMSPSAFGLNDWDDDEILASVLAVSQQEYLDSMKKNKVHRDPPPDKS
Outline: as §1

Measured: log2 ratio of Biotin-Ahx-Ub-VS probe labelling

Sequence of ATXN3 (P54252 whole entry): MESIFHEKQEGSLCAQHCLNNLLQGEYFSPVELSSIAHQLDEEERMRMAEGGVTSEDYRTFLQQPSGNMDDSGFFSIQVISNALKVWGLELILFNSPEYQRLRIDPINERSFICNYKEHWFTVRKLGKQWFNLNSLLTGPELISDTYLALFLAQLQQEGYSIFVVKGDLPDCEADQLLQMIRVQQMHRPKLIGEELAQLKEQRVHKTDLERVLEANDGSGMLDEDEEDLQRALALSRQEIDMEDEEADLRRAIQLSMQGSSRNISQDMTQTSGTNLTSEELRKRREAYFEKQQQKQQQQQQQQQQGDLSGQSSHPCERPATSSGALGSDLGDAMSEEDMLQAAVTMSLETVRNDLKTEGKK
Sequence of OTUB1 (Q96FW1 whole entry): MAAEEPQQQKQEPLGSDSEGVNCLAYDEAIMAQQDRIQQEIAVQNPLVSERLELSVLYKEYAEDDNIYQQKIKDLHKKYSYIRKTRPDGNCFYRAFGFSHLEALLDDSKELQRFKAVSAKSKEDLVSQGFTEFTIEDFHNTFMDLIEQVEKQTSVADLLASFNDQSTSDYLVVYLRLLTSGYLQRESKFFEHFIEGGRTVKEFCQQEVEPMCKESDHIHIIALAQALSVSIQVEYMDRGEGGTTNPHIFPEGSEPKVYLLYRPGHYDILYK
Sequence of EIF3F (O00303 whole entry): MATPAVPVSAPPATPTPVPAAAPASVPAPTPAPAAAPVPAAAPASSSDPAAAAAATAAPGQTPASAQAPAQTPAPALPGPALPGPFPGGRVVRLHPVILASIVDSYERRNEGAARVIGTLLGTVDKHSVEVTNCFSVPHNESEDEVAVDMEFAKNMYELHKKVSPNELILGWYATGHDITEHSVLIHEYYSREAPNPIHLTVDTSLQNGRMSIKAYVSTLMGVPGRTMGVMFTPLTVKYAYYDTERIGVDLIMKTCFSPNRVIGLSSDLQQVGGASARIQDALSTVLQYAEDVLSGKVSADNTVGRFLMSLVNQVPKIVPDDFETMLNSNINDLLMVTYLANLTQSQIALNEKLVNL
Sequence of EIF3H (O15372 whole entry): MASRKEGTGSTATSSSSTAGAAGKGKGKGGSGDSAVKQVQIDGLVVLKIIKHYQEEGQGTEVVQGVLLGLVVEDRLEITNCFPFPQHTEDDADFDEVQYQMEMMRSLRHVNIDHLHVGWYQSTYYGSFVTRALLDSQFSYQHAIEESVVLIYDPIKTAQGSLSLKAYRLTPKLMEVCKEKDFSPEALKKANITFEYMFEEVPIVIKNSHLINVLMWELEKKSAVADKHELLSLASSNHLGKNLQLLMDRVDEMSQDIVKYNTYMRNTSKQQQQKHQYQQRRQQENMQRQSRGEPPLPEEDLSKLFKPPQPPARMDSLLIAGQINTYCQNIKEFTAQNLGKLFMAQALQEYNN

Cc1nc(CC2CCN(C(=O)CCl)CC2)no1
active: [2] -1.02
inactive: [1] -0.358 | [3] -1.08 | [4] -0.302 | [5] -0.111 | [6] -0.155 | [7] -0.686 | [8] -0.753 | [9] -0.888
